Values joined by “and” are separate entries in the source; they are usually repeats but may differ in a detail not shown here. Equal entries are not always repeated. Inconclusive results are not listed. A structure can be active in one record and inactive in another. Active and inactive are the calls of the source. Unless noted, the call rests on the fitted dose curve.

A short description of experiment [1]: Nuclear factor erythroid 2-related factor 2/antioxidant responsive element (Nrf2/ARE) small molecule agonists: qHTS cell viability counter screen in human keratinocytes (AID 1919968; active means well fitted curve in the direction sought with a large enough effect in the repeat runs; an effect the other way counts as inactive or inconclusive; further: nearly all actives have a fitted effect of over 55% in size). In short, it runs like this: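 Cells of the KeratinoSens line were plated at 1,500 per well and left for 5 h before compound transfer from DMSO stocks. After a 23 h incubation (37 C, 5% CO2), CellTiter-Fluor was added. Signal was taken as fluorescence intensity 1 h later.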
(In general: Quantitative high-throughput screening tests each substance at several concentrations.)

Experiment [2] in a line: Nuclear factor erythroid 2-related factor 2/antioxidant responsive element (Nrf2/ARE) small molecule agonists: luciferase reporter gene qHTS assay in human keratinocytes (AID 1919969). Further: nearly all actives have a fitted effect of over 35% in size. Further: potency means the concentration at half of the fitted maximal effect. In general terms: Reporter assays use an easily measured gene product as a stand-in for the process of interest.
Experiment [3] addresses Gonadotropin-releasing hormone receptor (Homo sapiens) (UniProt P30968). The experiment in a line: Human gonadotropin-releasing hormone receptor (GnRHR) small molecule agonists, calcium flux assay in GnRHR-HEK293 cells (AID 1920063). Further: nearly all actives have a fitted effect of over 35% in size. The gist of the method:
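Compounds dissolved in DMSO are pin-transferred onto dye-loaded GnRHR-HEK293 cells, which were seeded 18 h before at 37 C/5% CO2. Calcium signal is read as fluorescence intensity at 1 s intervals for 3 min.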
(In general: A change in cytosolic calcium serves as a functional read-out for many receptors and channels.)

Experiment [4] deals with KiSS-1 receptor (Homo sapiens) (UniProt Q969F8). In words: Human kisspeptin (KISS1R) small molecule agonists, calcium flux assay in KISS1R-HEK293 cells (AID 1920064; active means well fitted curve in the direction sought with a large enough effect in the repeat runs; an effect the other way counts as inactive or inconclusive). The gist of the method:
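Cell line: HEK293, stable human KISS1R. Dye loading 1 h at 37 C after 18 h culture. Read: kinetic fluorescence, 480/540 nm, 3 min at 1 s intervals.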

The nature of experiment [5]: G protein-coupled receptor (GPCR) small molecule agonists, calcium flux assay: HEK293 wild type cell line counter screen (AID 1920065). The gist of the method: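 Tox21 10K compounds, 15 concentrations each in triplicate, pin-transferred in DMSO onto dye-loaded cells; kinetic read at 480/540 nm for 3 min, 1 s intervals.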
The nature of experiment [6]: p53 small molecule agonists, cell-based qHTS assay with human liver microsomes: qHTS cell viability counter screen (AID 1963579). Further: nearly all actives have a fitted effect of over 45% in size. The gist of the method:
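p53RE-bla cells (4,000/well) were pre-incubated 5 h at 37 C, then given compounds in DMSO plus human liver microsomes (0.5 mg/mL final) and NADPH (0.5 mg/mL final) for 16 h at 37 C. Viability was read by CellTiter-Glo luminescence.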

A short description of experiment [7]: p53 small molecule agonists, cell-based qHTS assay: qHTS cell viability counter screen (AID 1963581). Further: nearly all actives have a fitted effect of over 45% in size. In short, it runs like this: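 ATP content measured by luminescence in HCT-116 p53RE-bla cells treated 16 h at 37 C, same wells as the reporter screen.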
The nature of experiment [8]: p53 small molecule agonists, cell-based qHTS assay (AID 1963582; active means well fitted activation curve with a large enough effect in the signal ratio in the repeat runs, not every such curve was filed as active; the % refers to the signal ratio). The gist of the method:
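16 h compound exposure (37 C) of p53 response element–bla cells, preceded by 5 h recovery at 37 C/5% CO2; read-out via LiveBLAzer B/G FRET substrate, 2 h RT, fluorescence intensity.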

Experiment [9] concerns the target 5-hydroxytryptamine receptor 2A (Homo sapiens) (UniProt P28223). In words: 5-hydroxytryptamine receptor 2A (HTR2A) small molecule antagonists, cell-based qHTS assay (AID 1963586). Further: nearly all actives have a fitted effect of over 45% in size. Further: potency means the concentration at half of the fitted maximal effect. The gist of the method: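 CHO cells stably expressing human HTR2A were plated for 18 h at 37 C, then loaded with calcium dye for 1 h. Compounds were preincubated 5 min at room temperature before DOI (4 nM solution) was added. Kinetic fluorescence was read for 3 min.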

For experiment [10] the target is unchanged. In words: 5-hydroxytryptamine receptor 2A (HTR2A) small molecule agonists, cell-based qHTS assay (AID 1963587). Further: nearly all actives have a fitted effect of over 30% in size. The gist of the method: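 HTR2A-CHO cells, plated 18 h at 37 C/5% CO2, dye-loaded 1 h at 37 C; compounds in DMSO added by pin tool (agonist mode). Intracellular calcium flux read as kinetic fluorescence on FDSS over 2 min at 1 s intervals.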

Experiment [11] deals with Muscarinic acetylcholine receptor M1 (Homo sapiens) (UniProt P11229). In words: Cholinergic receptor muscarinic 1 (CHRM1) small molecule agonists, cell-based qHTS assay (AID 1963589). Further: nearly all actives have a fitted effect of over 35% in size. The gist of the method:
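Homogeneous fluorescence calcium flux, agonist mode. Human M1-expressing CHO cells; compound dosed at 15 concentrations, three independent runs; signal sampled every 1 sec.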

Experiment [12] is described as follows: cAMP Responsive Elements (CRE) small molecule agonists, cell-based qHTS assay (AID 1963590). In short, it runs like this: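 HEK 293T cells stably bearing CRE-bla were plated at 2,000 cells per well and rested 18 h. Compounds, positive controls or DMSO were added for 3 h at 37 C. LiveBLAzer B/G substrate was then loaded for 2 h at room temperature.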
The target in experiment [13] is D(2) dopamine receptor (Homo sapiens) (UniProt P14416). The experiment in a line: Dopamine D2 receptor (DRD2) small molecule agonists, cell-based qHTS assay (AID 1963594). Further: nearly all actives have a fitted effect of over 35% in size. The gist of the method:
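HEK293 cells stably expressing DRD2 were cultured 24 h at 37 C, then given Ro20-1724 (0.1 mM final) and compounds for 10 min at room temperature. NKH477 (200nM) was then added for 30 min. cAMP was read by HTRF.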

Experiment [14] shares this target. In words: Dopamine D2 receptor (DRD2) small molecule antagonists, cell-based qHTS assay (AID 1963595; active means well fitted inhibition curve with a large enough effect in the signal ratio in the repeat runs, with a control signal flat; the % refers to the signal ratio). The gist of the method:
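Readout: HTRF cAMP, cAMP-d2 competing with cellular cAMP for anti-cAMP cryptate, read after 1 h. Cells: DRD2-HEK293. Conditions: 0.1 mM Ro20-1724, 12 nM quinpirole, 200 nM NKH477, 30 min RT.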

Experiment [15] in a line: p53 small molecule agonists, cell-based qHTS assay with rat liver microsomes (AID 1963578). In short, it runs like this: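 p53RE-bla cells were exposed to compounds together with rat liver microsomes (0.5 mg/mL final) and NADPH (0.5 mg/mL final) for 16 h at 37 C, then read by LiveBLAzer beta-lactamase fluorescence after 2 h at room temperature.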
A short description of experiment [16]: p53 small molecule agonists, cell-based qHTS assay with rat liver microsomes: qHTS cell viability counter screen (AID 1963580). Further: nearly all actives have a fitted effect of over 45% in size. In short, it runs like this:
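Luminescent ATP readout (CellTiter-Glo, 30 min at room temperature) reports viability of p53RE-bla HCT-116 cells after 16 h at 37 C with test compounds under metabolic activation by rat liver microsomes and NADPH at 0.5 mg/mL final each.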

For experiment [17], the target named is Muscarinic acetylcholine receptor M1 (Homo sapiens) (UniProt P11229). In words: Cholinergic receptor muscarinic 1 (CHRM1) small molecule antagonists, cell-based qHTS assay (AID 1963588). Further: nearly all actives have a fitted effect of over 40% in size. In short, it runs like this:
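Compounds were tested at 15 concentrations in three independent runs. Dye-loaded CHRM1-CHO cells were exposed 5 min at room temperature before stimulation by acetylcholine added at 50nM. Intracellular calcium was read kinetically on FDSS for 3 min.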

The nature of experiment [18]: cAMP Responsive Elements (CRE) small molecule antagonists, cell-based qHTS assay (AID 1963591; active means well fitted inhibition curve with a large enough effect in the signal ratio in the repeat runs, not every such curve was filed as active; the % refers to the signal ratio). The gist of the method:
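First, CRE-bla HEK293T cells settled 18 h at 37 C. Next, compound and 0.25 uM final NKH477 were applied for 3 h. Last, LiveBLAzer B/G substrate was loaded for 2 h at room temperature.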

Experiment [19] addresses Beta-2 adrenergic receptor (Homo sapiens) (UniProt P07550). In words: Adrenergic beta2 receptor (ADRB2) small molecule antagonists, cell-based qHTS assay (AID 1963592). Further: series mostly up to about 92 µM; nearly all actives have a fitted effect of over 50% in size. In short, it runs like this: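 Assay format: CHO-ADRB2 cells, 18-20hr seeding at 37C/5% CO2, then compound plus 1nM isoproterenol agonist mix for 0.5hr RT. Homogeneous time-resolved fluorescence cAMP detection after 1hr, expressed as 665/615 nm ratio.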

Experiment [20] shares this target. In words: Adrenergic beta2 receptor (ADRB2) small molecule agonists, cell-based qHTS assay (AID 1963593).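 Further: CHO cells stably overexpressing human ADRB2.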 The gist of the method:
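CHO cells stably over-expressing ADRB2 were plated overnight at 37C, then dosed with compounds plus a stimulation mix containing 100uM IBMX and 25uM Ro-20-1724 for 0.5hr at room temperature. cAMP was measured by HTRF competition, 1hr.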

Chain of Gonadotropin-releasing hormone receptor (Homo sapiens) (P30968 whole entry, looked up): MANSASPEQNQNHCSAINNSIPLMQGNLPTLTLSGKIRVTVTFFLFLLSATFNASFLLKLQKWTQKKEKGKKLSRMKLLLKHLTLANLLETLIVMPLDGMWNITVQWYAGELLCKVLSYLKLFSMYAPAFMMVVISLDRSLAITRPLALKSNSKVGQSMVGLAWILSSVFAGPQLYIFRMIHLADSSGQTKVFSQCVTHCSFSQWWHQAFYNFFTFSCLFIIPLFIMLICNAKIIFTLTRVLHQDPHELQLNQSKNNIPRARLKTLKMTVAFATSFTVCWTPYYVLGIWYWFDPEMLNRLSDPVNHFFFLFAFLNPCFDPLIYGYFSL
Chain of 5-hydroxytryptamine receptor 2A (Homo sapiens) (P28223 whole entry, looked up): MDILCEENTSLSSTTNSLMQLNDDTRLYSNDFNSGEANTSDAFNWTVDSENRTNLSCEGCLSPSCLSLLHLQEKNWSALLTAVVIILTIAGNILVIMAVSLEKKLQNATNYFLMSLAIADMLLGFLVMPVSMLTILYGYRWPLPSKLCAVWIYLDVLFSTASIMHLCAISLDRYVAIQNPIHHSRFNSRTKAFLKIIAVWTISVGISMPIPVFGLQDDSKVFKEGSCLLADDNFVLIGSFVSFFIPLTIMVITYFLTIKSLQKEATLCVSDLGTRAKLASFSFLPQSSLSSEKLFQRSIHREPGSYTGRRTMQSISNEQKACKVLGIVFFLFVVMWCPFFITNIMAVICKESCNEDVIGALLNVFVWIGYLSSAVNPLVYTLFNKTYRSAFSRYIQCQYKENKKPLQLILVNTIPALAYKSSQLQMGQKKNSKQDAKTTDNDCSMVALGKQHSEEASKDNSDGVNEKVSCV
Chain of KiSS-1 receptor (Homo sapiens) (Q969F8 whole entry, looked up): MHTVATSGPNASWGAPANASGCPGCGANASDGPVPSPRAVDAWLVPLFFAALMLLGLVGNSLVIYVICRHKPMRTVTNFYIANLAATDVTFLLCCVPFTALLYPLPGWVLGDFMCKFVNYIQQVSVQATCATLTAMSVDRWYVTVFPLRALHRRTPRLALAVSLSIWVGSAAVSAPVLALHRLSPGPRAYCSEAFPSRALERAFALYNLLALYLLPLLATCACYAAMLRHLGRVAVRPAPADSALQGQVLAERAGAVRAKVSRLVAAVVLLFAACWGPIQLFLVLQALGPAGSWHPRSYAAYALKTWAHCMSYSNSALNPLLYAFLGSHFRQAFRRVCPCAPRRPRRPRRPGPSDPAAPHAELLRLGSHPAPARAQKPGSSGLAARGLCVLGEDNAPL
Chain of Muscarinic acetylcholine receptor M1 (Homo sapiens) (P11229 whole entry, looked up): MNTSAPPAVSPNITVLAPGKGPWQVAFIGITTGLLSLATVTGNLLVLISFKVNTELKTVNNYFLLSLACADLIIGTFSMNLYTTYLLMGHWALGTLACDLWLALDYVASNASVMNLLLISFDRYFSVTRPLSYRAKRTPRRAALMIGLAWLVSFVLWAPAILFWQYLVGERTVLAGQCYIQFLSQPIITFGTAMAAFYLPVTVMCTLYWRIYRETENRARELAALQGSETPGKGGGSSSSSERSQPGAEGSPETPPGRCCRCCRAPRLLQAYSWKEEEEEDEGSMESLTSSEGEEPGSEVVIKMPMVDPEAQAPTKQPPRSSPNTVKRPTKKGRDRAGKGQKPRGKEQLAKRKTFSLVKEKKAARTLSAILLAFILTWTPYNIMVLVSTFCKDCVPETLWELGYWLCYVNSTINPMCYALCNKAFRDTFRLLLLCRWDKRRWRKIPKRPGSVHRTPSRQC
Chain of D(2) dopamine receptor (Homo sapiens) (P14416 whole entry, looked up): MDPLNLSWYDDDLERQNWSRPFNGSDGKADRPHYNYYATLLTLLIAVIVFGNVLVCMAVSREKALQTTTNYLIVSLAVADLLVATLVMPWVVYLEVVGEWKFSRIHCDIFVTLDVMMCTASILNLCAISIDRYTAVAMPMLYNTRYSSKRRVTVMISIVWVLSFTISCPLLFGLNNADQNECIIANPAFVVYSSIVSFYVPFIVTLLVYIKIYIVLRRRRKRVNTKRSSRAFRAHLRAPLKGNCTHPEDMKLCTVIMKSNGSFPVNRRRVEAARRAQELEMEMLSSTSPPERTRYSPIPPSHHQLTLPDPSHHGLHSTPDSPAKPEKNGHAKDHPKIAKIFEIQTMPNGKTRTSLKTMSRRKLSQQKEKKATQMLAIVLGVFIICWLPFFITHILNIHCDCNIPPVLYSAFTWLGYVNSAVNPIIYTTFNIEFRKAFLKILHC
Chain of Beta-2 adrenergic receptor (Homo sapiens) (P07550 whole entry, looked up): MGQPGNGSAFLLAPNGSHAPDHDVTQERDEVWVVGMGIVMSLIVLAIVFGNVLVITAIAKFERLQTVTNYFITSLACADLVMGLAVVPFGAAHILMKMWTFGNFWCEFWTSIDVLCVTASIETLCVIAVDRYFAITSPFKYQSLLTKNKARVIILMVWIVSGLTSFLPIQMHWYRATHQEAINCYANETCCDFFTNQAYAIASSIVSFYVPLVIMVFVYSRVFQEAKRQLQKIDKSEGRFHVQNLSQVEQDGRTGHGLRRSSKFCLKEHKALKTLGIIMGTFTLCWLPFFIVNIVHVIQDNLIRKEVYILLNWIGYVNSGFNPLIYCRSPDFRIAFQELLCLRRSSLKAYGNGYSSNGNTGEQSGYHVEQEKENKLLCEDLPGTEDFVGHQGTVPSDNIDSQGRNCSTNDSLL

With `OC(c1ccc(Cl)cc1)(c1cncnc1)c1ccccc1Cl` (stereo not given), the Potency entry in experiment [1], in [3], in experiment [4], in experiment [5], in [6] and in [7] was “inactive” throughout. For the same molecule, the Potency entry in experiment [8], in experiment [9], in experiment [10], in [11], in experiment [12] and in [13] was “inactive” in each case. Moreover, the Potency result in [14] was “inactive”. The Potency in experiment [2] is 24.8 µM (active) and inactive.

For `Clc1nc(Cl)nc(Nc2ccccc2Cl)n1`, the Potency result in experiment [1], in experiment [2], in [3], in [4], in [5] and in [15] was “inactive” throughout. Also, the Potency entry in [6], in [16], in [7], in experiment [8], in experiment [9] and in experiment [10] was “inactive” each time. Moreover, the Potency result in [17], in [11], in experiment [12], in experiment [18], in [19] and in experiment [20] was “inactive” each time. For the same molecule, the Potency entry in experiment [13] and in experiment [14] was “inactive” each time.

As for `CNC(=O)Oc1cccc2c1OC(C)(C)O2`, the Potency result in [1], in experiment [2], in experiment [3], in [4], in [5] and in [6] was “inactive” throughout. Also, the Potency entry in experiment [16], in experiment [8], in [9], in experiment [10], in [17] and in experiment [11] was “inactive” in each case. Besides, the Potency result in [12], in [18], in [19], in experiment [20] and in experiment [13] was “inactive” throughout.

With `COP(=O)(NC(C)=O)SC` (stereo not given), the Potency entry in [1], in experiment [2], in experiment [3], in [4], in [5] and in [15] was “inactive” throughout. Also, the Potency entry in experiment [6], in [16], in experiment [7], in experiment [8], in experiment [9] and in experiment [10] was “inactive” throughout. For the same molecule, the Potency entry in experiment [17], in experiment [11], in [12], in [18], in [19] and in experiment [20] was “inactive” throughout. The Potency result in experiment [13] and in experiment [14] was “inactive” in each case.

With `O=C(CCl)c1ccccc1`, the Potency result in [1], in experiment [3], in experiment [4], in experiment [5], in experiment [16] and in experiment [8] was “inactive” in each case. The Potency result in [9], in [10], in [11], in experiment [12], in experiment [19] and in experiment [13] was “inactive” in each case. Further, in experiment [14], the Potency result is “inactive”. Moreover, in experiment [2], the Potency is 62 µM (active) and 54.5 µM (active).

As to `Brc1ccc(Oc2cc(Br)c(Br)cc2Br)c(Br)c1`, the Potency result in experiment [1], in experiment [3], in experiment [4], in experiment [5], in experiment [16] and in [7] was “inactive” throughout. The Potency entry in [8], in [9], in experiment [10], in experiment [17], in [11] and in [12] was “inactive” throughout. Moreover, the Potency entry in experiment [18], in experiment [19], in experiment [20], in experiment [13] and in [14] was “inactive” throughout. Besides, the Potency in experiment [2] was 12.3 µM (active).

For `COP(=O)(OC)C(O)C(Cl)(Cl)Cl` (stereo not given), the Potency result in experiment [1], in experiment [3], in experiment [4], in experiment [5], in experiment [6] and in experiment [16] was “inactive” each time. Besides, the Potency result in experiment [7], in [8], in experiment [10], in [11], in experiment [18] and in experiment [19] was “inactive” throughout. In addition, the Potency result in [20], in experiment [13] and in experiment [14] was “inactive” throughout. The Potency is 43.7 µM (active) and 61.1 µM (active) and inactive in [2]; “inactive and 8.39 µM (active)” in experiment [9].

For the origin of these results see PubChem BioAssay (Tox21).
